Activity calls are given as the source filed them. The calls were made as follows: active = hit-call score of the fitted dose curve at least 0.9, where 1 is the maximum; inactive = score below 0.9.
Tests used:
[1] = target: CCAAT/enhancer-binding protein beta (Homo sapiens) (UniProt P17676); test: ATG_C_EBP_CIS: Attagene CIS-FACTORIAL HepG2 Assay for human CCAAT/Enhancer Binding Protein (C/EBP) beta (AID 2282927); conditions: HepG2 Attagene cis-factorial transcription factor reporter; actives raise or lower the signal
Method in brief: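 Endogenous C/EBPb-driven reporter transcripts measured in transfected human HepG2 cells at 24 h via RT-PCR and capillary electrophoresis of labelled fragments. Activity fitted in both directions relative to DMSO baseline.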

[2] = ATG_CMV_CIS: Attagene CIS-FACTORIAL HepG2 Assay for human CMV (Internal Marker) (AID 2282928); conditions: HepG2 CMV promoter reporter, transcription factor profiling; actives raise or lower the signal;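 also: endpoint acts as a background internal control marker rather than a target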
Method in brief: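 Fluorescence intensity of RT-PCR-derived reporter fragments, resolved by capillary electrophoresis, gives the signal. HepG2 liver cells bearing transfected cis-element reporters were treated 24 h; activity in either direction was fit relative to DMSO-treated controls.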

[3] = ATG_DR4_LXR_CIS: Attagene CIS-FACTORIAL HepG2 Assay for human Liver X Receptor (LXR), DR4 submotif (AID 2282929); conditions: HepG2 Attagene DR4 cis-reporter, mRNA transcription; actives raise or lower the signal
Method in brief: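 After transient transfection with multiplexed cis-promoter reporter units, HepG2 cells received test chemicals for 24 h. Reporter mRNA induction, detected by fluorescence after RT-PCR and capillary electrophoresis, was scored relative to DMSO.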

[4] = ATG_AP_1_CIS: Attagene CIS-FACTORIAL HepG2 Assay for human Activator Protein 1 (AP-1) (AID 2282931); conditions: HepG2 Attagene cis-factorial AP-1 reporter mRNA; actives raise or lower the signal
Method in brief: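 After 24 h incubation with test chemical, RNA from transfected HepG2 cells was reverse-transcribed, amplified, fluorescently labelled and digested before capillary electrophoresis. Reporters were driven by cis-regulatory promoters; activity fitted bidirectionally versus DMSO.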

[5] = ATG_AP_2_CIS: Attagene CIS-FACTORIAL HepG2 Assay for human Activator Protein 2 (AP-2) (AID 2282932); conditions: HepG2 AP-2 cis-reporter, Attagene transcription factor profiling; actives raise or lower the signal
Method in brief: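 Transiently transfected HepG2 cells are exposed to chemical for 24 h. Reporter transcripts are then measured as fluorescence following RT-PCR and capillary separation, and gain- or loss-of-signal is fitted relative to DMSO.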

[6] = ATG_BRE_CIS: Attagene CIS-FACTORIAL HepG2 Assay for human Bone Morphogenetic Protein (BMP) Response Element (BRE) (AID 2282933); conditions: HepG2 BMP response element reporter, Attagene transcription factor profiling; actives raise or lower the signal
Method in brief: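 Gain- or loss-of-signal was derived by bidirectional fitting against DMSO controls. The signal came from reporter mRNA, measured by RT-PCR and capillary electrophoresis, in HepG2 cells transiently carrying multiple reporter units and dosed for 24 h.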

[7] = target: Transcription factor E2F1 (Homo sapiens) (UniProt Q01094); test: ATG_E2F_CIS: Attagene CIS-FACTORIAL HepG2 Assay for human E2F Transcription Factor 1 (AID 2282935); conditions: HepG2 Attagene cis-reporter, E2F reporter RNA transcripts; actives raise or lower the signal
Method in brief: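 Fluorescent RT-PCR products, digested with HpaI for 2 h at 37 C, are separated by capillary electrophoresis. Source RNA comes from transfected HepG2 cultures treated for 24 h.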

[8] = ATG_E_Box_CIS: Attagene CIS-FACTORIAL HepG2 Assay for human Enhancer Box (E-box) (AID 2282936); conditions: HepG2 E-box cis-reporter transcription, actives raise or lower the signal
Method in brief: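 Fluorescent reporter fragments separated by capillary electrophoresis gave the signal; mRNA came from HepG2 cells transfected with cis-element reporters and treated 24 h. Curves fitted bidirectionally relative to DMSO controls.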

[9] = ATG_M_61_CIS: Attagene CIS-FACTORIAL HepG2 Assay for M61 Transcription Factor (Internal Marker) (AID 2282937); conditions: HepG2 Attagene CIS-FACTORIAL M61 internal marker reporter; actives raise or lower the signal
Method in brief: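 Using transiently transfected HepG2 liver cells, reporter transcript levels were assessed 24 h post-dosing by RT-PCR and capillary electrophoresis. Changes in either direction were fitted relative to DMSO controls.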

[10] = ATG_EGR_CIS: Attagene CIS-FACTORIAL HepG2 Assay for human Early Growth Response 1 (EGR1) (AID 2282938); conditions: HepG2 Attagene CIS-FACTORIAL EGR reporter mRNA; actives raise or lower the signal
Method in brief: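 Fluorescent capillary-electrophoresis signal of reporter cDNA fragments serves as read-out. HepG2 cells bear transiently transfected cis-promoter reporter units and are exposed 24 h; gain- or loss-of-signal is fitted against DMSO.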

[11] = ATG_Ets_CIS: Attagene CIS-FACTORIAL HepG2 Assay for human Erythroblast Transformation Specific (ETS) (AID 2282941); conditions: HepG2 ETS cis-reporter transcription, actives raise or lower the signal
Method in brief: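 Multiplexed reporter transcript profiling: HepG2, 24 h treatment, total RNA to cDNA, PCR, 6-FAM labelling, HpaI cut, capillary electrophoresis. Gain- or loss-of-signal fitted against DMSO.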

[12] = ATG_GATA_CIS: Attagene CIS-FACTORIAL HepG2 Assay for human GATA Binding Protein (AID 2282944); conditions: HepG2 GATA cis-element reporter, Attagene multiplex mRNA; actives raise or lower the signal
Method in brief: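 DMSO serves as negative control and baseline for bidirectional fitting of reporter mRNA changes. HepG2 cells bearing transiently transfected cis-promoter reporters were exposed 24 h; transcripts detected via RT-PCR and capillary electrophoresis.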

[13] = ATG_GLI_CIS: Attagene CIS-FACTORIAL HepG2 Assay for human Zinc Finger Protein GLI1 (AID 2282945); conditions: HepG2, Attagene cis-factorial reporter mRNA, GLI element; actives raise or lower the signal
Method in brief: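 Bidirectional curve fits relative to DMSO, using reporter mRNA levels from RT-PCR plus capillary electrophoresis. Cells were HepG2 transiently carrying cis-regulated reporter constructs, harvested 24 h after dosing.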

[14] = ATG_ISRE_CIS: Attagene CIS-FACTORIAL HepG2 Assay for human Interferon Regulatory Factor 1 (IRF1) binding to an Interferon-Stimulated Response Element (ISRE) (AID 2282948); conditions: HepG2 ISRE cis-reporter (Attagene), mRNA transcription readout; actives raise or lower the signal
Method in brief: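 Signal reflects induction or loss of ISRE-linked reporter mRNA in transiently transfected HepG2 cells after a 24 h treatment, detected by fluorescent RT-PCR fragments on capillary electrophoresis and normalised to DMSO.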

[15] = ATG_M_32_CIS: Attagene CIS-FACTORIAL HepG2 Assay for M32 Transcription Factor (Internal Marker) (AID 2282949); conditions: HepG2 Attagene cis-factorial M32 reporter, mRNA; actives raise or lower the signal;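 also: background control marker of the multiplexed CIS panel rather than a real target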
Method in brief: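 Transient MRTU transfection of HepG2; 24 h compound treatment; TriZol RNA, oligo(dT) RT, reporter PCR, 6-FAM primer extension, HpaI cut, CE. Gain/loss of signal vs DMSO.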

[16] = ATG_M_06_CIS: Attagene CIS-FACTORIAL HepG2 Assay for M06 Transcription Factor (Internal Marker) (AID 2282950); conditions: HepG2 Attagene CIS-FACTORIAL M06 internal marker reporter; actives raise or lower the signal
Method in brief: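 Fluorescence-labelled RT-PCR products from cis-promoter reporter units, cut with HpaI and resolved by capillary electrophoresis, give the signal. Cells are human HepG2, dosed for 24 h. Serves as background control, fitted relative to DMSO.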

[17] = target: Hepatocyte nuclear factor 6 (Homo sapiens) (UniProt Q9UBC0); test: ATG_HNF6_CIS: Attagene CIS-FACTORIAL HepG2 Assay for human Hepatocyte Nuclear Factor 6 (HNF6) (AID 2282952); conditions: HepG2 Attagene cis-factorial HNF6 reporter transcription; actives raise or lower the signal
Method in brief: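 First, HepG2 cells were transfected with the multiplexed cis reporter library and dosed with chemical for 24 h. Next, RNA was reverse-transcribed, PCR-amplified and fluorescently labelled. Finally, HpaI-digested fragments were read by capillary electrophoresis.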

[18] = ATG_MRE_CIS: Attagene CIS-FACTORIAL HepG2 Assay for human Metal Responsive Element (MRE) (AID 2282954); conditions: HepG2 MRE cis-reporter transcription, Attagene multiplex; actives raise or lower the signal
Method in brief: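 Multiplexed cis-reporter assay in human HepG2 liver cells, 24 h incubation with test chemical. Reporter transcripts measured by RT-PCR and capillary electrophoresis; values from bidirectional curve fitting versus DMSO.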

[19] = ATG_PXRE_CIS: Attagene CIS-FACTORIAL HepG2 Assay for human Pregnane X Receptor Element (PXRE) (AID 2282957); conditions: HepG2 Attagene CIS-FACTORIAL PXRE reporter, mRNA; actives raise or lower the signal
Method in brief: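 After a 24 h chemical incubation, total RNA from transfected HepG2 cells was reverse-transcribed and reporter cDNA amplified, FAM-labeled, HpaI-digested and sized by capillary electrophoresis. DMSO served as baseline for bidirectional curve fitting.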

[20] = ATG_Sox_CIS: Attagene CIS-FACTORIAL HepG2 Assay for human SRY-box transcription factor (SOX) (AID 2282960); conditions: HepG2 Attagene cis-factorial SOX reporter, mRNA; actives raise or lower the signal
Method in brief: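 Using transiently transfected HepG2 cells, reporter transcription driven by cis elements was assessed 24 h after dosing. Signal was fluorescence of capillary-separated RT-PCR products, with DMSO defining baseline activity.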

Measured: AC50

Chain of Hepatocyte nuclear factor 6 (Homo sapiens) (Q9UBC0 whole entry, looked up, the tested form may be a part): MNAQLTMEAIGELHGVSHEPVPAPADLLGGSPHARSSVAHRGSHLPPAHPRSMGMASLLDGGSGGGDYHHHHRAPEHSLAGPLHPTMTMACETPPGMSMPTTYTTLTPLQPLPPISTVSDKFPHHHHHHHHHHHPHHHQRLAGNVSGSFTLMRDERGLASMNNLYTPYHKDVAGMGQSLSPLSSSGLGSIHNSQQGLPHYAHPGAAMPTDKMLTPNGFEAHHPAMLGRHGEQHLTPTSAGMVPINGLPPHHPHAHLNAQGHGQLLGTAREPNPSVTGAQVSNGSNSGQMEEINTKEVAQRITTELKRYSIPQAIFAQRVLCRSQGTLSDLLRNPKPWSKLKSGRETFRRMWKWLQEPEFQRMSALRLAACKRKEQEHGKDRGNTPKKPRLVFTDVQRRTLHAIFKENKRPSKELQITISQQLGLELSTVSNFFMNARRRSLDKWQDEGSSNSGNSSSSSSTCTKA
Chain of CCAAT/enhancer-binding protein beta (Homo sapiens) (P17676 whole entry, looked up, the tested form may be a part): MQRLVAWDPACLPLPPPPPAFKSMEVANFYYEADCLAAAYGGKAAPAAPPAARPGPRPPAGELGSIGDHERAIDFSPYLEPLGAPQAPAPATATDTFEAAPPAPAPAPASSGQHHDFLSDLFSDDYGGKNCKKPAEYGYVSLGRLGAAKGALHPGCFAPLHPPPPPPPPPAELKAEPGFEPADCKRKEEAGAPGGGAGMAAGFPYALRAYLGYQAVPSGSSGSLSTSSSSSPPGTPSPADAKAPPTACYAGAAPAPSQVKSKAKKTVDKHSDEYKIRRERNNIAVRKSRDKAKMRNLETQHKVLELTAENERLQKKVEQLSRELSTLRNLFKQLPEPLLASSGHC
Chain of Transcription factor E2F1 (Homo sapiens) (Q01094 whole entry, looked up): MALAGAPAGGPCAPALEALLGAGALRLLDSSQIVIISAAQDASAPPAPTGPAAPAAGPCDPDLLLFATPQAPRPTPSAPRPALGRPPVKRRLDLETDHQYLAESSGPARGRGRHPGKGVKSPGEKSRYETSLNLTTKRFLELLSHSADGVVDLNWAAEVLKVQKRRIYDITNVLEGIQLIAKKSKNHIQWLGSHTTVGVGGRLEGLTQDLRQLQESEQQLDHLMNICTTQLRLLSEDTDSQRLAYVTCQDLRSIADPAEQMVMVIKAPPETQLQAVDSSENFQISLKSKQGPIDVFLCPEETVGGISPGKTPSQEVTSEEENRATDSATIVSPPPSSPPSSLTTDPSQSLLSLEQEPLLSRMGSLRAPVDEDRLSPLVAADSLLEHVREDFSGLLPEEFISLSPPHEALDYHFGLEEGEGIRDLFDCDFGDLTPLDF

CSc1nc(N=[N+]=[N-])nc(NC(C)C)n1
active: [2] 52.8 µM | [19] 27.2 µM
inactive: all other assays above

[Cl-].[Cl-].[Cl-].[Yb+3]
inactive: all assays above

Oc1ccc(C2(c3ccc(O)cc3)c3ccccc3-c3ccccc32)cc1
active: [1] 17.1 µM | [2] 17.7 µM | [3] 10.6 µM | [7] 19.8 µM | [8] 17 µM | [10] 14 µM | [12] 14.6 µM | [13] 19.1 µM | [14] 14.8 µM | [17] 16.8 µM | [18] 13.1 µM | [19] 2.78 µM
inactive: [4] | [5] | [6] | [9] | [11] | [15] | [16] | [20]

CCCCCCCCCCCCCCCC[N+](C)(C)C
active: [1] 24.1 µM | [2] 48.9 µM | [4] 100 µM | [7] 24.2 µM | [8] 48.7 µM | [11] 100 µM | [12] 26.6 µM | [14] 27.4 µM | [15] 25.5 µM | [17] 100 µM | [18] 25.5 µM | [19] 20.3 µM | [20] 100 µM
inactive: [3] | [5] | [6] | [9] | [10] | [13] | [16]

O=CNC(N1CCN(C(NC=O)C(Cl)(Cl)Cl)CC1)C(Cl)(Cl)Cl (stereo not given)
active: [19] 7.22 µM
inactive: all other assays above

N#CCCCCC#N
inactive: all assays above

CC(C)COP(=O)(OCC(C)C)OCC(C)C
active: [3] 57.9 µM | [19] 2.21 µM
inactive: all other assays above

CN1C[C@H](C(=O)N[C@]2(C)O[C@@]3(O)[C@@H]4CCCN4C(=O)[C@H](Cc4ccccc4)N3C2=O)C=C2c3cccc4[nH]cc(c34)C[C@H]21
active: [4] 23.1 µM | [19] 0.445 µM
inactive: all other assays above

CCC[N+](=O)[O-]
inactive: all assays above

O=C(O)COc1ccccc1
inactive: all assays above

c1ccc(P(c2ccccc2)c2ccccc2)cc1
active: [3] 31.5 µM | [19] 4.59 µM
inactive: all other assays above

CCCCCCCCCCCC#N
active: [2] 103 µM | [3] 148 µM | [4] 73.6 µM | [13] 163 µM | [18] 136 µM | [19] 27.8 µM | [20] 103 µM
inactive: all other assays above

CC1(C)[C@H](C(=O)O[C@H](C#N)c2cccc(Oc3ccccc3)c2)[C@@H]1C=C(Br)Br
active: [19] 0.312 µM
inactive: all other assays above

CCC(C)c1cc(C(C)(C)C)cc(-n2nc3ccccc3n2)c1O (stereo not given)
active: [3] 19.3 µM | [19] 4.36 µM
inactive: all other assays above
